# Compound activity from PubChem BioAssay.
# PAX8 reporter: lowers PAX8-driven luciferase in RMG-I cells | RMG-I TPO-luciferase reporter, SteadyGlo, 24 h | inhibition, % at 12.6 µM | hit rate 1.2% among 360,000;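 active = mean replicate inhibition at least 60% with every replicate also reaching 60%; inconclusive = only one of the two criteria is met; inactive = mean below 60% and not all replicates reaching 60%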;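 note: luciferase light reporting Pax8 driven TPO promoter activity; plate controls were median of neutral control wells for no effect and mitoxantrone controls for full effect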
# F508del corr: correctors of CFTR F508del function in bronchial epithelial cells; CFBE cells, YFP halide quenching; stimulated with forskolin plus potentiator P3; % fluorescence drop versus neutral controls; activity (quench increase), % at 7.58 µM; hit rate 0.36% among 350,000;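 active = mean added fluorescence quench of at least 8% versus neutral control, with both replicates also reaching 8%; inconclusive = only one of the mean or replicate conditions met; inactive = mean below 8% and not both replicates reaching 8%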;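 note: cells transiently co-express mutant CFTR-F508del with the halide-sensitive YFP; corrector assay measuring rescue of mutant channel to the surface after 24 h compound exposure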
# Env fusion inh: inhibitors of HIV Env-mediated cell fusion | HeLa-JRFL Env/CEM21 cell fusion, luciferase | inhibition, % at 12.3 µM | hit rate 1.1% among 360,000 | AID 651610;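 active = mean replicate inhibition score of at least 50 and every replicate individually at or above 50; inconclusive = only one of the two criteria met; inactive = mean below 50 and not all replicates reaching 50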;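 note: 0% = plate neutral controls and 100% = maraviroc near 300 nM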
# GAA850 FXN act: frataxin GAA850 promoter activation; HEK293 lucGAA850 FXN promoter luciferase reporter, 24 h; percent of 10 µM SAHA response; activation, % at 6 µM; hit rate 0.56% among 360,000; AID 540364;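 active = activation above the average of all compounds screened plus 3 SD, cutoff fixed separately per campaign, cut at about 7.5% in these data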;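 note: 0% = DMSO wells and 100% = 10 µM SAHA wells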
# EWS-Fli inh: blocks EWS/Fli oncoprotein-driven transcription | inhibition, % at 12.6 µM | AID 651661 | hit rate 0.67% among 350,000 | A673 NR0B1-luciferase reporter, viability-normalised;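 active = mean inhibition of at least 50% after viability correction, with every replicate also passing that limit; inconclusive = mean reaches 50% but only one of two replicates passes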;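 note: firefly luciferase signal divided by Alamar Blue viability fluorescence both relative to DMSO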
# Starred values were filed as active, the others as inactive; u = inconclusive; x = no result given; [ ] = dose if it differs, or a comment. A selection: hits, their analogues and other compounds. The true share with any hit is near 2.5%.
SMILES,PAX8 reporter,F508del corr,Env fusion inh,GAA850 FXN act,EWS-Fli inh
COc1ccc(-c2cc(C3CCN(c4cc(Cl)nc(N)n4)CC3)[nH]n2)cc1,x,x,94*,-1,x
Cc1cccc(S(=O)(=O)N2C[C@@H]3[C@H](c4ccccc42)[C@H](CO)N3Cc2ccc3c(c2)OCO3)c1,45,4,x,x,18
O=C(C[C@H]1C[C@@H]2c3cc(NS(=O)(=O)c4ccc(F)cc4)ccc3O[C@@H]2[C@H](CO)O1)NCc1ccc(-c2ccccc2)cc1,65*,3,32[16.7 µM],x,4
NNC(=O)c1nn(-c2ccc(Cl)cc2)cc1O,72*,-33,-27,0,-9
COCC(=O)N(C[C@H]1N[C@H](CO)[C@@H]1c1ccc(-c2cccnc2)cc1)C(C)C,0,4,x,x,-5
CC(=O)Nc1nc2c(s1)CCc1ccccc1-2,-4,1,0,1,x
CN(C)C(=O)c1cccc(-c2ccc(C3[C@H]4CNC[C@@H]3N4S(=O)(=O)c3ccccc3F)cc2)c1 (stereo partly drawn),10,-3,x,x,-1
C[C@H]1CN([C@@H](C)CO)S(=O)(=O)c2ccc(C#CC3CC3)cc2O[C@@H]1CN(C)C(=O)c1ccccc1,x,-2,2[16.7 µM],x,6
C[C@@H]1CN([C@H](C)CO)C(=O)c2cccc(N(C)C)c2O[C@H]1CN(C)Cc1ccccc1,-9,0,5[16.7 µM],x,-4
CC(C)(C)OC(=O)NCCCCCc1cn(CC(=O)NCCCCCCCCCCC(=O)N2CCN(C(=O)OC(C)(C)C)CC2)nn1,-3,-4,57*,2,24
CCOc1cc(/C=N/NC(N)=S)cc(Br)c1OCc1ccccc1C,x,x,x,0,x
C[C@H](CO)N1C[C@H](C)[C@@H](CN(C)S(=O)(=O)c2ccc(F)cc2)Oc2ccc(NC(=O)Nc3ccc4c(c3)OCO4)cc2CC1=O,x,-5,17[16.7 µM],x,0
Cc1cccc(C(=O)NC(=S)Nc2ccc(Cc3ccncc3)cc2)c1,-38,x,-54,0,x
C[C@@H]1CN([C@H](C)CO)C(=O)c2cc(NC(=O)Nc3ccc(C(F)(F)F)cc3)ccc2O[C@@H](C)CCCCO[C@@H]1CN(C)Cc1ccccc1,109*,2,u,x,25
COc1ccccc1-n1c(-c2ccccc2)c[n+]2c1CCc1ccccc1-2,88*,-5,41,-5,26
Cc1cn([C@@H](CCCCNC(=O)OC(C)(C)C)C(=O)NCCCCCCCCCCC(=O)N2CCN(C(=O)OC(C)(C)C)CC2)nn1,x,x,x,-7,x
COc1ccccc1NC(=O)CC1SC(=N)N(c2ccccc2)C1=O (stereo not drawn),2,-4,-15,0,-7
O=C(O)c1ccc2nc(-c3ccccc3)sc2c1,74*,x,44,0,28
COc1cc(C2=NOC(C(=O)NCc3ccc(F)cc3)C2)cc(OC)c1OC (stereo not drawn),x,x,-3,1,x
CCc1nc2ccccc2c(C(=O)Oc2cccc3cccnc23)c1C,x,x,80*,4,x
C=CCn1c(Cc2ccc(OCC)cc2)nnc1SCC(N)=O,x,x,77*,2,x
CN1CCN(C(=O)C[C@H]2CC[C@@H]3[C@H](COC[C@@H](O)CN3Cc3ccc4c(c3)OCO4)O2)CC1,-9,-1,x,x,-14
COc1ccc2c3c(cccc13)C(=O)CC2,-5,12*,11,3,10
O=C(Cc1ccccc1)c1ccccc1C(=O)N1CCCCC1,108*,0,-4,1,-5
CCOc1ccc(-n2c(-c3ccc(OC)cc3)c[n+]3c2CCCCC3)cc1,99*,4,67*,-3,36
SMILES,PAX8 reporter,F508del corr,Env fusion inh,GAA850 FXN act,EWS-Fli inh
O=C(O)CCNc1nc(C(F)(F)F)nc2ccccc12,-17,-2,3,2,2
COC(=O)CSc1nnc(CSc2nc(C)cc(C)n2)n1Cc1ccco1,15,x,-36,-3,x
C[C@@H]1CCCCO[C@H](CN(C)S(=O)(=O)c2ccc(Cl)cc2)[C@@H](C)CN([C@@H](C)CO)C(=O)c2cc(NC(=O)Nc3ccc(F)cc3)ccc2O1,66*,0,9[16.7 µM],x,6
COc1ccc(/C=C/c2cc(-c3ccc(C)cc3)o[n+]2C)cc1,x,x,134*,-9,x
C[C@@H]1CCCCO[C@H](CN(C)Cc2ccc(C(F)(F)F)cc2)[C@H](C)CN([C@H](C)CO)C(=O)c2cc(NS(=O)(=O)c3ccc(Cl)cc3)ccc2O1,99*,3,u,x,11
CC(C)NC(=O)N1C[C@H]2[C@@H](c3ccccc31)[C@@H](CO)N2C(=O)c1ccccc1,5,2,x,x,5
O=C(C[C@@H]1C[C@H]2c3cc(NC(=O)NC4CCCC4)ccc3O[C@H]2[C@H](CO)O1)NCc1ccc(Oc2ccccc2)cc1,66*,5,-28[16.7 µM],x,60*
